Screening data: PubChem BioAssay, Broad Institute
IDE exosite FP: exo-site inhibitors of human insulin-degrading enzyme. purified IDE, FL-6b probe fluorescence polarization; active compounds read low. z-score at 20 µM. 17,000 tested, 6.3% active. AID 1259349;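 active means z-score of -3 or lower, meaning strong loss of probe binding signal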;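 further: His-tagged human IDE residues 42-1019 made in E. coli with 30 nM FL-6b probe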
Target sequence (P14735 42-1019 limits assumed): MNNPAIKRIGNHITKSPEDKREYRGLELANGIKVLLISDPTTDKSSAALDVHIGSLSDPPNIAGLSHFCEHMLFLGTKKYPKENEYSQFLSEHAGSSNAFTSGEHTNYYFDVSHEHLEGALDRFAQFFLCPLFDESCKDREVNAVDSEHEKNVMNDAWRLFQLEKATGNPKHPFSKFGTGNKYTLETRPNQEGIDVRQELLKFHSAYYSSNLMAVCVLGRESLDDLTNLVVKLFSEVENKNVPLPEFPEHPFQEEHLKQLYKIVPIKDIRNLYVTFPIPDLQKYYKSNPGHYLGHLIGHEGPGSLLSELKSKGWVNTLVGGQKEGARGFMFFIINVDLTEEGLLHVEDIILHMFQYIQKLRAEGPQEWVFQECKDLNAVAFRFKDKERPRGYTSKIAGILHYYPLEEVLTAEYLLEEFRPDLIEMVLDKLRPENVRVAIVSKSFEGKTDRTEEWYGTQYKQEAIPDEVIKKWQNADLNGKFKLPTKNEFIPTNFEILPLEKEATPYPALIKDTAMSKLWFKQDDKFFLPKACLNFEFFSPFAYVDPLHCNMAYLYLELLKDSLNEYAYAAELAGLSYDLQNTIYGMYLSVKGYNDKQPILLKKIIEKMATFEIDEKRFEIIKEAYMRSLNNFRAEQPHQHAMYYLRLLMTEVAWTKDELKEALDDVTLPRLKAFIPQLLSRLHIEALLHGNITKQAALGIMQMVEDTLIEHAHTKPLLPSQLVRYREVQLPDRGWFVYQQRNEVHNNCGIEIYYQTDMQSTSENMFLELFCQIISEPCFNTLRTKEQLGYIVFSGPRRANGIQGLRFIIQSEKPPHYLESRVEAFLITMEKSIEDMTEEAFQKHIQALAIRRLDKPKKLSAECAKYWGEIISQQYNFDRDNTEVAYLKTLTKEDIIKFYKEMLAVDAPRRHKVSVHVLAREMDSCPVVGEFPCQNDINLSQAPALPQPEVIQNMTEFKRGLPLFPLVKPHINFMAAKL
Starred values were filed as active, the others as inactive. Shown is part of a subset that was picked to be rich in hits.

`C/C=C/c1ccc([C@@H]2[C@H](CO)N[C@H]2CN(C(=O)c2ccccc2F)C(C)C)cc1` gave IDE exosite FP 0.85.
O=C(CC1CC1)N1CC(=O)N2[C@H](C1)[C@H](c1ccc(C#Cc3cccc(F)c3)cc1)[C@@H]2CO was read as IDE exosite FP -1.1.
Screening CCc1cnc(N2[C@H](CO)[C@@H](c3ccc(C#CCC4CCCC4)cc3)[C@@H]2C#N)s1 returned IDE exosite FP 3.5.
Screening CCN(C[C@@H]1N[C@H](CO)[C@H]1c1ccc(-c2ccccc2)cc1)C(=O)COC returned IDE exosite FP -2.5.
Screening CCCC#Cc1ccc([C@H]2[C@@H](CO)N3C(=O)CN(C(=O)Cc4cccnc4)C[C@H]23)cc1 returned IDE exosite FP -3.
`CC(C)NC(=O)N1[C@H](CO)[C@H]2c3ccccc3N(C)C[C@H]21` gave IDE exosite FP 3.6.
For CN(C)C(=O)c1cccc(-c2ccc(C3[C@@H]4CN(C(=O)c5cnccn5)C[C@H]3N4)cc2)c1 (stereo partly specified) the results were IDE exosite FP 0.092.
For CC(=O)N(C)C[C@@H]1[C@@H](c2ccc(C3=CCCCC3)cc2)[C@@H](CO)N1CC1CC1 the results were IDE exosite FP 2.8.
For CCCC#Cc1ccc([C@@H]2[C@H]3CN(S(=O)(=O)c4ccccc4C)CC(=O)N3[C@H]2CO)cc1 the results were IDE exosite FP -1.5.
`COc1cccc(C#Cc2ccc([C@H]3[C@@H](C#N)N(C(=O)c4ccccn4)[C@@H]3CO)cc2)c1` gave IDE exosite FP -1.1.
Fc1cccc(CN2C[C@@H]3N[C@H](C2)C3c2ccc(/C=C/c3ccccc3)cc2)c1 (stereo partly specified) was read as IDE exosite FP 1.1.
Screening COCC(=O)N1CCCCN2[C@H](CO)[C@H](c3ccc(C#Cc4ccccc4)cc3)[C@@H]2C1 returned IDE exosite FP -8.4*.
Screening CCCC#Cc1ccc([C@H]2[C@@H](CO)N[C@@H]2CN(C(C)=O)C2CCCC2)cc1 returned IDE exosite FP -0.97.
For COCC(=O)N1CCCCN2[C@H](C1)[C@@H](c1ccc(-c3ccc(F)cc3)cc1)[C@@H]2CO the results were IDE exosite FP 1.1.
Screening Cc1cccc(S(=O)(=O)N2CCCCN3[C@H](CO)[C@@H](c4ccc(C#CC(C)C)cc4)[C@@H]3C2)c1 returned IDE exosite FP 1.9.
For C[C@@H]1CCCCO[C@H](CN(C)S(=O)(=O)c2cn(C)cn2)[C@@H](C)CN([C@@H](C)CO)C(=O)c2cc(NC(=O)Nc3cccc4ccccc34)ccc2O1 the results were IDE exosite FP -0.62.
Screening O=C(C[C@@H]1CC[C@@H]2NC[C@H](O)COC[C@H]2O1)Nc1ccc(-c2ccccc2)cc1 returned IDE exosite FP -2.2.
For O=C(CC1CC1)N1CC(=O)N2[C@H](C1)[C@@H](c1ccc(C#Cc3ccc(F)cc3)cc1)[C@@H]2CO the results were IDE exosite FP 0.15.
COCC(=O)N1CC(=O)N2[C@H](CO)[C@@H](c3ccc(C#CCc4ccccc4)cc3)[C@@H]2C1 was read as IDE exosite FP -3.
For OC[C@@H]1[C@@H](c2ccc(/C=C/c3ccccc3)cc2)[C@@H]2CN(Cc3cncnc3)CCCCN12 the results were IDE exosite FP -7.9*.
COc1ccccc1NC(=O)N1CCCCN2[C@@H](CO)[C@H](c3ccc(-c4cccc(C)c4)cc3)[C@@H]2C1 was read as IDE exosite FP -2.8.
CN(C)C(=O)c1ccc(-c2ccc([C@H]3[C@H](CO)N4CCCCN(C(=O)C5CC5)C[C@@H]34)cc2)cc1 was read as IDE exosite FP -5*.
`COc1ccccc1-c1ccc([C@@H]2[C@H](CO)N3CCCCN(C(=O)NC4CCCC4)C[C@@H]23)cc1` gave IDE exosite FP -16*.
For O=C(Cc1ccncc1)N1C[C@@H]2N[C@H](C1)C2c1ccc(-c2ccccc2)cc1 (stereo partly specified) the results were IDE exosite FP -3.1*.
`O=C(c1cccc(F)c1)N1CCCCN2[C@H](C1)[C@H](c1ccc(/C=C/c3ccccc3)cc1)[C@@H]2CO` gave IDE exosite FP 0.48.
For CCCC#Cc1ccc([C@H]2[C@@H](CO)N3CCCCN(Cc4ccncc4)C[C@H]23)cc1 the results were IDE exosite FP -1.6.
For COc1cc(CN2CC3(CCN(S(=O)(=O)c4cn(C)cn4)CC3)c3c(n(C)c4cc(OC)ccc34)[C@H]2CO)cc(OC)c1 the results were IDE exosite FP -2.5.
Screening Cc1ccccc1-c1ccc([C@H]2[C@@H](CO)N3CCCCN(CC4CC4)C[C@@H]23)cc1 returned IDE exosite FP -3.5*.
`COC(=O)C[C@H]1CC[C@@H]2[C@@H](COc3ccc(NS(=O)(=O)c4ccc(C)cc4)cc3C(=O)N2C)O1` gave IDE exosite FP -2.
Screening O=C1CN(S(=O)(=O)Cc2ccccc2)C[C@H]2[C@@H](c3ccc(C#Cc4ccc(F)cc4)cc3)[C@@H](CO)N12 returned IDE exosite FP -1.4.
O=C(c1ccncc1)N1CCCCN2[C@H](CO)[C@H](c3ccc(-c4ccccc4)cc3)[C@@H]2C1 was read as IDE exosite FP 2.5.
